Gli-Sufu antag: antagonists of Gli-Sufu signaling; Sufu-KO-LIGHT fibroblasts, Gli luciferase reporter luminescence; inhibition, % at 5 µM; hit rate 0.74% among 340,000;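 active means inhibition above about 55%, limit read from the data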
697 NFkB inh: inhibitors of the PMA/ionomycin-induced NF-kB reporter in 697 B cells. hit rate 0.33% among 330,000. inhibition, % at 4 µM. 697 B-cell NF-kB luciferase reporter, 16 h. AID 435022; in the data active means inhibition above about 35%
SMARCA2 act: activators of SMARCA2 function | AID 652017 | activation, % at 9.1 µM | hit rate 1% among 370,000 | MG213 cells, MMTV-luciferase reporter, dexamethasone, overnight; in the data active means activation above about 7.8%
esBAF inh: blocks esBAF chromatin remodeling in mouse ES cells | Bmi1-luciferase knock-in reporter, 24 h; 100% = twice the neutral-well signal | reporter increase, % at 12.5 µM | hit rate 2% among 350,000; in the data active means activation above about 40%;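 further: a rise in the Bmi1 reporter signal indicates esBAF inhibition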
Jurkat NFkB inh: inhibitors of the PMA/ionomycin-induced NF-kB reporter in Jurkat cells | PMA/ionomycin-induced NF-kB luciferase reporter, luminescence | inhibition, % at 4 µM | hit rate 0.53% among 330,000 | AID 435003; in the data active means inhibition above about 50%
A number is an active result; 0 = inactive; ? = inconclusive; - = no result given. Compounds with a hit are over-represented: about 3.3% of the library has one in this group of screens.

SMILES	Gli-Sufu antag	697 NFkB inh	SMARCA2 act	esBAF inh	Jurkat NFkB inh
COc1cccc(C(=O)Nc2ccc(C(=O)O)cc2)c1	0	0	0	0	0
CCN(CC)c1ccc(/C=N/n2nnnc2N)c(O)c1	0	0	0	44	0
CCc1ccc(NC(=O)CCc2c(C)nn(-c3ccc(N4CCCCC4)nn3)c2C)cc1	0	0	0	61.7	0
O=C(C[C@H]1CC[C@H]2[C@@H](COC[C@H](O)CN2Cc2cccc(Cl)c2)O1)N1CCCCC1	-	-	-	0	-
O=C(CCS(=O)(=O)c1ccccc1Cl)NC1CCCCCC1	0	0	0	49.0	0
O=C(N/N=C\c1ccc(F)cc1)c1csnn1	0	0	0	44	0
CO[C@@H]1CN(C)C(=O)c2cc(NC(=O)C3CCC3)ccc2OC[C@@H](C)N(Cc2ccc(F)cc2)C[C@@H]1C	-	-	-	0	-
COc1ccc(CC(NC(C)=O)C(=O)NC2CCN(c3nc(C)cc(C)c3C#N)CC2)cc1 (stereo not given)	0	0	0	-	0
C[C@@H]1CN([C@H](C)CO)C(=O)Cc2cc(NC(=O)Nc3ccc(F)cc3)ccc2O[C@@H]1CN(C)Cc1ccncc1	-	-	-	0	-
CNC(=O)C[C@H]1CC[C@H]2[C@@H](COC[C@@H](O)CN2Cc2ccc(Cl)c(Cl)c2)O1	-	-	-	0	-
O=c1cccc2n1Cc1cc3ccccc3nc1-2	0	0	0	53	0
O=C(Nc1ccc2ncccc2c1)c1ccccc1Br	0	0	-	110.1	0
CCOC(=O)N1CCN(C(=O)CNC(=O)c2nn(-c3ccc(OC)c(Cl)c3)c(=O)c3ccccc23)CC1	0	0	0	0	0
O=[N+]([O-])c1cccc(N/N=C/c2ccc(N3CCOCC3)cc2)c1	0	0	0	66	0
C[C@H](CO)N1C[C@H](C)[C@H](CN(C)C(=O)NC2CCCCC2)OCCCC[C@H](C)Oc2ccc(N(C)C)cc2C1=O	-	-	-	0	-
CCc1c(C)nc2cc(-c3cccc(Br)c3)[nH]n2c1=O	0	0	0	56	0
CSc1ccccc1OCc1cc(C(=O)N[C@H]2CCCCNC2=O)no1	0	0	0	66	0
Cc1noc(C)c1NC(=O)N(C)C[C@H]1Oc2ccc(NC(=O)CCCN(C)C)cc2CC(=O)N([C@@H](C)CO)C[C@@H]1C	-	-	-	0	-
Cc1ccc2c(c1)Sc1ccccc1CC2=O	0	0	0	61	0
COc1ccc(S(=O)(=O)Nc2cccc3c2O[C@@H](CN(C)Cc2ccccc2)[C@@H](C)CN([C@H](C)CO)C3=O)cc1	-	-	-	0	-
O=C(CSc1ccc(-c2ccc3c(c2)OCO3)nn1)Nc1nccs1	0	0	0	0	0
CCN(CC)C(=N)/C(C#N)=N/Nc1ccc(C)cc1	0	0	0	-	0
NC(=S)N/N=C/c1coc2cc(Br)ccc2c1=O	0	0	0	-	0
CC(=NNC(=S)Nc1cccc(C)c1)c1ccccn1	82	-	0	-	-
Cc1ccc(NC(=O)c2cc(-c3ccc(C)c(C)c3O)n[nH]2)cc1C	0	0	0	0	0
SMILES	Gli-Sufu antag	697 NFkB inh	SMARCA2 act	esBAF inh	Jurkat NFkB inh
Cc1[nH]c2ccc(-c3nnc(SCC(=O)c4ccc(F)cc4)o3)cc2c1C	0	0	12	0	0
COc1ccc(CN(C)C[C@@H]2OCCCC[C@@H](C)Oc3ccc(NC(=O)NC(C)C)cc3C(=O)N([C@H](C)CO)C[C@H]2C)cc1	-	-	-	0	-
O=C(Nc1ccccc1)c1cccc2c(-c3cccnc3)coc12	-	-	0	55	-
CO[C@H](CN(C)C(=O)c1ccc2c(c1)OCO2)[C@@H](C)CN([C@H](C)CO)S(=O)(=O)c1ccccc1	-	-	-	0	-
O=C(N/N=C/c1cccc(F)c1)c1csc2c1CCCC2	0	0	0	50	0
C/C(CC(=O)Nc1ccc(Cl)cc1C(F)(F)F)=N\NC(=O)c1ccccn1	0	0	0	-	0
Cc1cc(/C=C(\C#N)C(=O)NCc2ccco2)c(C)n1C1CCCC1	0	0	0	53.2	0
Cn1c(SCc2ccc(F)cc2)nnc1-c1cccs1	0	0	-	-	0
C[C@@H]1CCCCO[C@@H](CN(C)Cc2ccncc2)[C@H](C)CN([C@H](C)CO)C(=O)c2cc(NC(=O)Nc3cccc4ccccc34)ccc2O1	-	-	-	0	-
CCC(C)C(=O)N1CCc2cc(-c3csc(N)n3)ccc21 (stereo not given)	0	0	0	53	0
O=C(O)c1ccc(Nc2nc(-c3ccccc3)cs2)cc1	0	0	0	-	0
Cc1ccc(S(=O)(=O)Nc2ccc3c(c2)C(=O)N([C@H](C)CO)C[C@H](C)[C@H](CN(C)C(=O)Nc2c(C)noc2C)OCCCC[C@H](C)O3)cc1	-	-	-	0	-
CCOc1cccc(C(=O)NC(=S)Nc2cccc(C)c2)c1	0	0	0	42	0
Cc1ccc2[nH]c(O)c(N=Nc3ccccc3[N+](=O)[O-])c2c1	0	-	0	-	-
CS(=O)(=O)c1ccc2nc(NC(=O)c3ccccc3Cl)sc2c1	0	0	0	0	0
O=S(=O)(c1ccc(Cl)s1)N1CCCc2cccc(O)c21	0	0	0	84	0
CCC(C)[C@H]1CNC(=S)N1CCc1cccc2ccccc12 (stereo not given in full)	0	0	0	0	0
Cn1c(SCc2ccc(F)cc2)nnc1-c1ccccn1	0	0	0	41	0
COc1ccc(-c2nc3c4ccccc4ccn3c2Cc2ccccc2)cc1OC	-	-	0	45.1	-
CC(=O)c1cccc(OCc2cc(C(=O)N(C)Cc3cnccn3)no2)c1	0	0	0	-	0
Cc1ccc(OCCn2nc3ccccc3n2)c(C)c1	0	0	0	55	0
Cc1ccc(S(=O)(=O)N(C)C[C@H]2Oc3ccc(NC(=O)Cn4cnnn4)cc3C(=O)N([C@H](C)CO)C[C@@H]2C)cc1	-	-	-	0	-
O=c1[nH]c2ccccc2nc1/C=C/c1ccc(Cl)cc1	0	0	0	45.1	0
C[C@H]1CN([C@@H](C)CO)C(=O)c2cc(C#Cc3ccncc3)cnc2O[C@H]1CN(C)Cc1ccncc1	-	-	-	0	-
CCCCSc1nnc(-c2ccc(OC)cc2)n1C	0	0	0	56	0
SMILES	Gli-Sufu antag	697 NFkB inh	SMARCA2 act	esBAF inh	Jurkat NFkB inh
O=C(NCC1CC1)[C@@H]1[C@@H](CO)[C@@H]2Cn3c(cccc3=O)[C@H]1N2CCc1ccccc1	-	-	-	0	-
COc1ccc(-c2csc(NC(=O)C3COc4ccccc4O3)n2)cc1OC (stereo not given)	0	0	0	0	0
COc1ccc(NC(=O)c2cccc(NC(=O)c3ccccc3)c2)cc1	0	0	0	41	0
COc1cc(/C=C(/C(=O)c2cccs2)c2nc3ccccc3[nH]2)cc(OC)c1O	0	0	0	101	0
COc1cc(C(=O)NC2CCCc3ccccc32)cc(OC)c1C (stereo not given)	0	0	0	0	0
O=C(Nc1ccc2ncccc2c1)Nc1ccc2ncccc2c1	0	0	0	?	0
Cc1cc(F)ccc1-c1cc(C(=O)Nc2ccccc2)[nH]n1	-	-	0	0	-
O=C(NCc1ccc(F)cc1)c1cnc2n(c1=O)CCS2	0	0	0	0	0
CCOC(=O)c1csc(NC(=O)c2cc3ccccc3o2)n1	0	0	0	64	0

From PubChem BioAssay
